In PubChem BioAssay (Tox21) one finds Potency and activity change, negative = cytotoxicity data, which are given here for 40 molecules.

Inconclusive results are not listed. Where a call stands in place of a potency, no number is given. Unmarked numbers belong to inactive results. The source made the active and inactive calls. Calls follow the shape of the dose curve; as a rule, active = well fitted cell-killing curve with a large enough effect in the repeat runs; inconclusive = weak or mixed curves, or effect the other way; inactive = flat fitted curve, though single readings scatter.
Potency is read from the fitted curve at half-maximal effect.

The nature of this experiment: Nuclear factor erythroid 2-related factor 2/antioxidant responsive element (Nrf2/ARE) small molecule agonists: qHTS cell viability counter screen in human keratinocytes (AID 1919968). Also: nearly all actives have a fitted effect of over 55% in size. The settings on record: KeratinoSens HaCaT ARE cells viability, CellTiter-Fluor, 24 h; series mostly up to 92.4 µM. The source says:
U.S. Tox21 Program National Center for Advancing Translational Sciences [NCATS] Division of Preclinical Innovation [DPI] U.S. Environmental Protection Agency [EPA] National Institutes of Environmental Health Sciences [NIEHS] National Toxicology Program [NTP] U.S. Food and Drug Administration [FDA] Tox21 Assay Overview: Oxidative stress has been implicated in the pathogenesis of a variety of diseases ranging from cancer to neurodegeneration. The antioxidant response element (ARE) signaling pathway plays an important role in the amelioration of oxidative stress. The KeratinoSens (Givaudan, Switzerland) is an in vitro test method which quantifies luciferase induction as a measure of activation of Keap1-Nrf2-antioxidationt/electrophile response element (ARE) dependant pathway in HaCaT human keratinocytes stably transfected with a selectable plasmid. The KeratinoSens assay is a cell-based assay with a reporter cell line to detect potential skin sensitizers by their ability to induce the Nrf2/ARE-response. The activation of the report gene under culture conditions can be detected by ONE-Glo Luciferase Assay System (Promega, Madison, WI). This cell line has been used to screen the Tox21 10K compound library to identify agonists that induce oxidative stress. The cytotoxicity of the Tox21 compound library against the KS-ARE cell line was tested in parallel by measuring the cell viability using CellTiter- Fluor assay system (Promega, Madison, WI) in the same wells.
Tox21 Assay Protocol Summary: HaCaT derived cell line KeratinoSens were dispensed at 1,500 cells/5uL/well in 1536-well white wall/solid bottom plates using a Multidrop Combi (ThermoFisher Scientific, Waltham, MA) dispenser. After the assay plates were incubated at 37 C/5% CO2 for 5 h, 23 nL of compounds dissolved in DMSO, positive controls or DMSO only was transferred to the assay plate by a pintool workstation (Kalypsys, San Diego, CA). The plates were incubated at 37 C/5% CO2 for 23 h, followed by addition of 1uL/well of CellTiter-Fluor reagent into the assay plates using a Flying Reagent Dispenser (Aurora Discovery, San Diego, CA) for cell viability readout that measures cytotoxicity. After 1 h incubation at 37 C/5% CO2 the fluorescence intensity was measured using a ViewLux (PerkinElmer, Shelton, CT) plate reader.
Take `CCCCCCCCCCCCCCCC(=O)OC[C@H](O)[C@H]1OC(=O)C(O)=C1O`: the Potency result was “inactive”.

For the molecule `CCCOc1ccc(C(=O)OCCN(CC)CC)cc1N`, the Potency entry is “inactive”.

With `CCN(CC)CCOC(=O)C(c1ccccc1)c1ccccc1`, the Potency entry was “inactive”.

For the molecule `O=C(c1ccccc1)c1ccc(Cl)cc1`, the Potency entry is “inactive”.

In the case of `NC(=O)C(c1ccccc1)(c1ccccc1)[C@@H]1CCN(CCc2ccc3c(c2)CCO3)C1`, the Potency entry is “inactive”.

On to `CCCN(CCC)CCc1cccc2c1CC(=O)N2`, for which the Potency result was “inactive”.

In the case of `Cc1c(C(=O)NCCO)[n+](=O)c2ccccc2n1[O-]`, the Potency entry was “inactive”.

For the molecule `OCCCCCCO`, the Potency entry is “inactive”.

Take `COc1cc2c(cc1OC)CN(C(=O)[C@H](C)N[C@@H](CCc1ccccc1)C(=O)O)[C@H](C(=O)O)C2`: the Potency result is “inactive”.

Regarding `CC(C)Cn1cnc2c(N)nc3ccccc3c21`, the activity change, negative = cytotoxicity was -5.63% [at 19 µM].

Regarding `Cc1ccc(OC(=O)c2ccccc2O)cc1`, the Potency entry was “inactive”.

With `CN1CCN(c2cc3c(cc2F)c(=O)c(C(=O)O)cn3-c2ccc(F)cc2)CC1`, the Potency is 1.88 µM (active).

For `COc1ccc(-c2cc(=O)c3c(O)cc(O[C@@H]4O[C@H](CO[C@@H]5O[C@@H](C)[C@H](O)[C@@H](O)[C@H]5O)[C@@H](O)[C@H](O)[C@H]4O)cc3o2)cc1O`, the Potency entry was “inactive”.

Take `O=C(O)CCC(=O)C(=O)O`: the Potency entry was “inactive”.

For `O=C(OCC(O)CO)c1ccccc1Nc1ccnc2c(C(F)(F)F)cccc12` (stereo not given), the Potency result is “inactive”.

`COc1ccccc1N1CCN(CCCNc2cc(=O)n(C)c(=O)n2C)CC1`: the Potency result is “inactive”.

As to `CC(=O)C1C(=O)C=C(C)OC1=O` (stereo not given), the Potency entry is “inactive”.

For the molecule `CC(C)c1ccc(C#N)cc1`, the Potency result is “inactive”.

In the case of `Cc1cnc(NS(=O)(=O)c2ccc(N)cc2)nc1`, the Potency result was “inactive”.

With `CCCCCCOC(=O)C(C)C`, the Potency result is “inactive”.

Regarding `CN1CCCC(n2nc(Cc3ccc(Cl)cc3)c3ccccc3c2=O)CC1` (stereo not given), the Potency entry is “inactive”.

`COc1cc(-c2nc(NC(=O)c3cc4cc(C)cc(C)c4n3CC(=O)O)sc2CCC2CCCCC2)c(OC)cc1Cl`: the Potency is 17.7 µM (active).

In the case of `CC(=O)Nc1ccc(N)cc1`, the Potency result was “inactive”.

As to `CCOC(CN1CCN(CC(C)C(=O)c2ccccc2)CC1)c1ccccc1` (stereo not given), the activity change, negative = cytotoxicity was -17.1% [at 19 µM].

As for `CCCCCCCCOc1ccccc1C(=O)Nc1ccc(C(=O)OCC[N+](C)(CC)CC)cc1`, the Potency entry was “inactive”.

On to `CN1CCN(c2c(F)cc3c(=O)c(C(=O)O)cn4c3c2OCN4C)CC1`, for which the activity change, negative = cytotoxicity is 9.2% [at 19 µM].

Consider `CCN(CC)C(=O)/C(C#N)=C/c1cc(O)c(O)c([N+](=O)[O-])c1`, for which the Potency result is “inactive”.

Consider `Nc1cccc2c(=O)[nH][nH]c(=O)c12`, for which the Potency entry is “inactive”.

For the molecule `COc1ccc(OC(=O)N(CC(=O)O)Cc2ccc(OCCc3nc(-c4ccccc4)oc3C)cc2)cc1`, the Potency result is “inactive”.

Consider `OC(CCCN1CCCCC1)(c1ccccc1)c1ccccc1`, for which the Potency entry was “inactive”.

For the molecule `c1ccc(C[P+](c2ccccc2)(c2ccccc2)c2ccccc2)cc1`, the Potency result was “inactive”.

Regarding `COCCO`, the Potency entry is “inactive”.

As to `COc1ccc2nc(NC(=O)Nc3ccccc3)sc2c1`, the Potency entry was “inactive”.

Turning to `COC(=O)CCCC(=O)O`, the Potency entry is “inactive”.

On to `O=C(O)c1cccc(-c2noc(-c3ccccc3F)n2)c1`, for which the Potency entry was “inactive”.

`CC(C)(C)NCC(O)COc1ccc(NC(=O)NC2CCCCC2)cc1` (stereo not given): the Potency result is “inactive”.

In the case of `CCCCCCC(O)CCCCCCCCCCC(=O)OC` (stereo not given), the Potency entry was “inactive”.

For the molecule `CN(C)CCN1CCOCC1`, the Potency result is “inactive”.

Consider `CCCCC(=O)O[C@]1(C(=O)CO)[C@H](C)C[C@H]2[C@@H]3CCC4=CC(=O)C=C[C@]4(C)[C@@]3(F)[C@@H](O)C[C@@]21C`, for which the Potency result was “inactive”.

As to `O=C(Cn1ccnc1[N+](=O)[O-])NCCO`, the Potency result is “inactive”.
